From PubChem BioAssay AID1159580 (chemical genetic matrix, 2015)
In all, about 5,500 compounds went through this assay and about 2,000 (36%) were called active. Inconclusive results (about 18%) are left out. The list shows a part of the results. A number with no mark means an inactive call. Rule as the data show it: active = normalized growth mostly below about 0.91 (no sharp cut-off); inconclusive = no clear call, values can overlap the other calls; inactive = mostly above about 0.92.

Assay: chemical genetic growth profiling, strain panel (AID 1159580);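 also: tested at 20 µM; growth read once vehicle control cultures reached saturation at 30 °C; 1 = growth at the plate median or of vehicle wells; lower values mean less growth of the strain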
Settings: S. cerevisiae deletion strains, growth OD
[1] = locus YHR030C, strain SLT2, active compounds read low
[2] = locus YHR079C, strain IRE1, active compounds read low
[3] = locus YJL095W, strain BCK1, active compounds read low
[4] = locus YJR066W, strain TOR1, active compounds read low
[5] = locus YLR113W, strain HOG1, active compounds read low
[6] = locus YNL183C, strain NPR1, active compounds read low
[7] = locus YOR231W, strain MKK1, active compounds read low
[8] = locus YPL256C, strain CLN2, active compounds read low

OC1(C(F)(F)F)CC(C23CC4CC(CC(C4)C2)C3)=NN1 (centres undefined)
normalized growth (locus YAR019C, strain CDC15, active compounds read low): 0.867 (active)
normalized growth (locus YBL105C, strain PKC1, active compounds read low): 0.905
normalized growth (locus YBR135W, strain CKS1, active compounds read low): 0.898
normalized growth (locus YBR136W, strain MEC1, active compounds read low): 0.889 (active)
normalized growth (locus YBR160W, strain CDC28, active compounds read low): 0.891 (active)
normalized growth (locus YDL017W, strain CDC7, active compounds read low): 0.913
normalized growth (locus YDL028C, strain MPS1, active compounds read low): 0.847 (active)
normalized growth (locus YDL101C, strain DUN1, active compounds read low): 0.897 (active)
normalized growth (locus YDL108W, strain KIN28, active compounds read low): 0.892 (active)
normalized growth (locus YDL132W, strain cdc53, active compounds read low): 0.872 (active)
normalized growth (locus YDL214C, strain PRR2, active compounds read low): 0.642 (active)
normalized growth (locus YDR052C, strain DBF4, active compounds read low): 0.882 (active)
normalized growth (locus YDR054C, strain cdc34, active compounds read low): 0.88
normalized growth (locus YDR226W, strain ADK1, active compounds read low): 0.859 (active)
normalized growth (locus YDR477W, strain SNF1, active compounds read low): 0.505 (active)
normalized growth (locus YER123W, strain YCK3, active compounds read low): 0.435 (active)
normalized growth (locus YER133W, strain GLC7, active compounds read low): 0.57 (active)
normalized growth (locus YFL009W, strain cdc4, active compounds read low): 0.851 (active)
normalized growth (locus YFL029C, strain CAK1, active compounds read low): 0.876 (active)
normalized growth (locus YFR003C, strain YPI1, active compounds read low): 0.905
normalized growth (locus YFR019W, strain FAB1, active compounds read low): 0.527 (active)
normalized growth (locus YFR028C, strain CDC14, active compounds read low): 0.86 (active)
normalized growth (locus YGR040W, strain KSS1, active compounds read low): 0.497 (active)
normalized growth (locus YGR052W, strain FMP48, active compounds read low): 0.62
normalized growth (locus YGR092W, strain DBF2, active compounds read low): 0.487
normalized growth [1]: 0.183 (active)
normalized growth [2]: 0.645
normalized growth (locus YHR082C, strain KSP1, active compounds read low): 0.688
normalized growth (locus YHR205W, strain SCH9, active compounds read low): 0.531 (active)
normalized growth (locus YIL147C, strain SLN1, active compounds read low): 0.889 (active)
normalized growth [3]: 0.163 (active)
normalized growth (locus YJL128C, strain PBS2, active compounds read low): 0.946
normalized growth (locus YJL157C, strain FAR1, active compounds read low): 0.655 (active)
normalized growth (locus YJR016C, strain ILV3, active compounds read low): 0.891 (active)
normalized growth (locus YJR066W, strain TOR1 (second series), active compounds read low): 0.718
normalized growth [4]: 0.411 (active)
normalized growth (locus YKL048C, strain ELM1, active compounds read low): 0.884
normalized growth (locus YKL067W, strain YNK1, active compounds read low): 0.634 (active)
normalized growth (locus YKL101W, strain HSL1, active compounds read low): 0.716 (active)
normalized growth (locus YKL193C, strain SDS22, active compounds read low): 0.888 (active)
normalized growth (locus YKL203C, strain TOR2, active compounds read low): 0.555 (active)
normalized growth [5]: 0.578 (active)
normalized growth (locus YLR133W, strain CKI1, active compounds read low): 0.655 (active)
normalized growth (locus YLR403W, strain SFP1, active compounds read low): 0.469 (active)
normalized growth (locus YML070W, strain DAK1, active compounds read low): 0.643 (active)
normalized growth (locus YMR001C, strain CDC5, active compounds read low): 0.881 (active)
normalized growth (locus YMR205C, strain PFK2 (second series), active compounds read low): 0.735 (active)
normalized growth (locus YMR277W, strain FCP1, active compounds read low): 0.863 (active)
normalized growth (locus YNL006W, strain LST8, active compounds read low): 0.892 (active)
normalized growth (locus YNL020C, strain ARK1, active compounds read low): 0.659 (active)
normalized growth (locus YNL161W, strain CBK1, active compounds read low): 0.898 (active)
normalized growth [6]: 0.618
normalized growth (locus YNL207W, strain RIO2, active compounds read low): 0.867 (active)
normalized growth (locus YNL222W, strain SSU72, active compounds read low): 0.876 (active)
normalized growth (locus YNL307C, strain MCK1 (second series), active compounds read low): 0.565 (active)
normalized growth (locus YOL078W, strain AVO1, active compounds read low): 0.893
normalized growth (locus YOL136C, strain PFK27, active compounds read low): 0.715
normalized growth (locus YOR061W, strain CKA2, active compounds read low): 0.17 (active)
normalized growth (locus YOR119C, strain RIO1, active compounds read low): 0.521 (active)
normalized growth [7]: 0.637
normalized growth (locus YOR329C, strain SCD5, active compounds read low): 0.901 (active)
normalized growth (locus YPL031C, strain PHO85, active compounds read low): 0.471 (active)
normalized growth (locus YPL153C, strain RAD53, active compounds read low): 0.517 (active)
normalized growth (locus YPL204W, strain HRR25, active compounds read low): 0.477 (active)
normalized growth (locus YPL209C, strain IPL1, active compounds read low): 0.89 (active)
normalized growth [8]: 0.64 (active)
normalized growth (locus YPR025C, strain CCL1, active compounds read low): 0.893 (active)
normalized growth (locus YPR106W, strain ISR1, active compounds read low): 0.915
normalized growth (locus YPR111W, strain DBF20, active compounds read low): 0.875
normalized growth (strain NNK1, active compounds read low): 0.921
normalized growth (strain TSCII, active compounds read low): 0.858 (active)

CC(=O)OCC(=O)[C@@]1(O)[C@@H](C)CC2C3CCC4=CC(=O)C=C[C@]4(C)[C@@]3(F)[C@@H](O)C[C@@]21C (some centres undefined)
normalized growth [1]: 1.06
normalized growth [2]: 1.05
normalized growth [3]: 1.01
normalized growth [4]: 1
normalized growth [5]: 0.994
normalized growth [6]: 0.991
normalized growth [7]: 1.05
normalized growth [8]: 1.06
